According to PubChem BioAssay (NCATS):
Records with an inconclusive call do not appear. Where a call stands in place of a potency, no number is given. Calls of active or inactive are those of the source. The call rests on the fitted dose curve; in most records, active means well fitted inhibition curve with a large enough effect; inconclusive means small, poorly fitted or top-dose-only effect; inactive means no such curve, though single readings can be large or run the other way.

Target: Thioredoxin reductase 1, cytoplasmic (Rattus norvegicus) (UniProt O89049)
Sequence (O89049 whole entry, looked up): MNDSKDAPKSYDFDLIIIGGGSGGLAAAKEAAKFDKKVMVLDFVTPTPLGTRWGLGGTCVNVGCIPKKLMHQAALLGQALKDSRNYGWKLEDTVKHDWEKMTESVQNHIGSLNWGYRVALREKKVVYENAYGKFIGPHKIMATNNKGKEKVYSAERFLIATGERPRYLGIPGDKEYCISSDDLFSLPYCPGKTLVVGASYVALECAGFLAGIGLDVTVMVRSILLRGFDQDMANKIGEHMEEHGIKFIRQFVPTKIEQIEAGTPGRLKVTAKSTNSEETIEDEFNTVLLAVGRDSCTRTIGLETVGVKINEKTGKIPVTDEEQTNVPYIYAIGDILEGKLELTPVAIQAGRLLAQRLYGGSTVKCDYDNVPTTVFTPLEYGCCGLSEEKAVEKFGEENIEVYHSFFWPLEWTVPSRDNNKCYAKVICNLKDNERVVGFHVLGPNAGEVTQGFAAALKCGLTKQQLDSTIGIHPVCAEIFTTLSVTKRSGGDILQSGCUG
Assay: qHTS Assay for Inhibitors of Mammalian Selenoprotein Thioredoxin Reductase 1 (TrxR1) (AID 488773); further: nearly all actives have a fitted effect of over 40% in size
Conditions: purified TrxR1 enzyme activity; Potency: inhibition; series mostly up to 57.1 µM
Excerpt: The selenoprotein thioredoxin reductase (TrxR; EC 1.8.1.9) is a FAD containing homodimeric pyridine nucleotide-disulfide oxidoreductase with many cellular roles. Together with NADPH and its prime substrate thioredoxin (Trx), the enzyme forms the core of the Trx system. The mammalian Trx system exerts a wide spectrum of functions including redox regulation, antioxidant defense, regulation of transcription factors as well as support of cell growth and replication. Many of these functions involve the reduction of Trx, which may subsequently reduce a number of different substrates including ribonucleotide reductase, peroxiredoxins or NFkB. Mammalian TrxR itself also has a broad substrate specificity, reducing both protein and non-protein substrates, including low molecular weight compounds such as dehydroascorbate, lipoic acid, ubiquinone, and juglone. In addition, several drugs in clinical use for anticancer treatment are indeed known to target TrxR1.
This BioAssay is a validation of an NADPH fluorescence-based, dual-purpose qHTS rTrxR1 assay designed to find potential inhibitors and substrates of rTrxR1. For this particular BioAssay, actives are potential inhibitors. See related BioAssay for substrate data deposition.
Assay protocol: 2 uL of reagents (buffer in column 4 as negative control and 90 nM rTrxR1 in columns 1-3 and 5-48) were dispensed into Greiner black solid-bottom 1,536-well assay plates, followed by 1 uL of NADPH (400 uM final concentration) to each well. The plates were centrifuged at 1000 rpm for 15 seconds and subsequently incubated for 5 min at room temperature (~22 deg C) to allow for rTrxR1 reduction. Compounds (23 nL) were then transferred via Kalypsys pin tool equipped with 1536-pin array (10 nL slotted pins, V&P Scientific, San Diego, CA). In addition, a duplicate 2-fold serial dilution of the control compounds auranofin, a known gold-based TrxR1 inhibitor, and juglone (5-hydroxy-1,4-naphthoquinone), a natural TrxR1 substrate, were pin-transferred to columns 2 and 3, respectively. After incubation for 15 min at room temperature (~22 deg C), 1 uL of selenite (400 uM final concentration) were dispensed to each well. The plate was immediately transferred to a ViewLux high-throughput CCD imager (PerkinElmer), wherein kinetic measurements of NADPH fluorescence (Ex 340 nm, Em 450 nm) were acquired (8 minute kinetic read, see Table 1). Read 1 was utilized to assess the capacity of a compound to serve as an rTrxR1 substrate, i.e. a decrease in NADPH fluorescence compared to the no-compound background is an indication of a substrate behavior for that particular compound. For inhibitory activity of a compound, delta values, computed as the difference in fluorescence intensity between the first and last reads of an 8-minute time kinetic window, were used. All reagents were diluted in an assay buffer consisting of 50 mM Tris-HCl, pH 7.5, 2 mM EDTA, and 0.01% Tween-20.
Throughout the screen, reagent bottle and all liquid lines were made light-tight to minimize reagent degradation. All screening operations were performed on a fully integrated robotic system (Kalypsys, San Diego, CA) containing one RX-130 and two RX-90 anthropomorphic robotic arms (Staubli, Duncan, SC). Library plates were screened starting from the lowest and proceeding to the highest concentration, and a 'double-pinning' step of the highest concentration was required to access higher concentrations of compounds. Vehicle-only plates, with DMSO being pin-transferred to the columns 5-48, were inserted uniformly at the beginning and the end of each library in order to monitor and record any shifts in the background, which can be affected by reagent dispensers or loss in enzyme activity over time. Screening data were corrected, normalized, and concentration-effect relationships were derived by using publicly-available curve fitting algorithms developed in-house (http://ncgc.nih.gov/pub/openhts).
Potency means the concentration at half of the fitted maximal effect.

| Compound | Potency |
| --- | --- |
| CCN(CC)CCNC(=O)c1cc(S(C)(=O)=O)ccc1OC | inactive |
| CCc1cccc(N(C)C(N)=Nc2cccc3ccccc23)c1 | inactive |
| CCCCCN(CCCCC)C(=O)C(CCC(=O)O)NC(=O)c1ccc(Cl)c(Cl)c1 (stereo not given) | inactive |
| CN(C)C(=O)Oc1ccc[n+](C)c1 | inactive |
| NC(N)=N/N=C/c1c(Cl)cccc1Cl | inactive |
| CCN1CCC[C@H]1CNC(=O)c1c(O)c(Cl)cc(Cl)c1OC | inactive |
| COC(=O)C1=C(C)NC(C)=C(C(=O)OC(C)(C)CN(C)CCC(c2ccccc2)c2ccccc2)C1c1cccc([N+](=O)[O-])c1 (stereo not given) | inactive |
| CN1CCN(CC(=O)N2c3ccccc3C(=O)Nc3cccnc32)CC1 | inactive |
| N[C@@H](COP(=O)(O)O)C(=O)O | inactive |
| CC(=O)Nc1nnc(S(N)(=O)=O)s1 | inactive |
| CC(C)NCC(O)c1cc(O)cc(O)c1 (stereo not given) | inactive |
| CCC(=O)c1ccc2c(c1)N(CCCN(C)C)c1ccccc1S2 | inactive |
| CN(C)C/C=C(/c1ccc(Br)cc1)c1cccnc1 | inactive |
| CNC1(C)C2CCC(C2)C1(C)C (stereo not given) | inactive |
| C[C@@H](O)[C@H]1C(=O)N2C(C(=O)O)=C(SCCN=CN)C[C@H]12 | inactive |
| Cc1nc2ccccn2c(=O)c1CCN1CCC(C(=O)c2ccc(F)cc2)CC1 | inactive |
| CCCCNc1c(C(=O)OCC)c(C)nc2c1cnn2CC | inactive |
| FC(F)(F)c1ccccc1-n1ccnc1 | inactive |
| NC(=O)c1cn(Cc2c(F)cccc2F)nn1 | inactive |
| NC(=O)c1ncn([C@@H]2O[C@H](CO)[C@@H](O)[C@H]2O)c1O | inactive |

| Compound | Potency |
| --- | --- |
| C[n+]1cc2c3c(ccc2c2ccc4cc5c(cc4c21)OCO5)OCO3 | inactive |
| CN(C)CCN(Cc1cccs1)c1ccccn1 | inactive |
| OCCN1CCN(CC/C=C2/c3ccccc3Sc3ccc(C(F)(F)F)cc32)CC1 | inactive |
| c1cnc(N2CCN(Cc3ccc4c(c3)OCO4)CC2)nc1 | inactive |
| O=C(O)CCCCCCCC(=O)O | inactive |
| CCCNC(C)C(=O)Nc1ccccc1C (stereo not given) | inactive |
| NCCCNCCSP(=O)(O)O | inactive |
| CCCN(CCC)C(=O)C(CCC(=O)O)NC(=O)c1ccccc1 (stereo not given) | inactive |
| O=c1[nH]c(=O)n([C@H]2C[C@H](O)[C@@H](CO)O2)cc1Br | inactive |
| Nc1nc(N)c2nc(-c3ccccc3)c(N)nc2n1 | inactive |
| NC1=NCC2c3ccccc3Cc3ccccc3N12 (stereo not given) | inactive |
| CN(C)CCCN1c2ccccc2Sc2ccc(C(F)(F)F)cc21 | inactive |
| OC(CCN1CCCCC1)(c1ccccc1)C1CCCCC1 (stereo not given) | inactive |
| C[N+](C)(C)CCCCCCCCCC[N+](C)(C)C | inactive |
| COCC(=O)O[C@]1(CCN(C)CCCc2nc3ccccc3[nH]2)CCc2cc(F)ccc2[C@@H]1C(C)C | inactive |
| Fc1ccc(C(c2ccc(F)cc2)N2CCN(C/C=C/c3ccccc3)CC2)cc1 | inactive |
| C[N+](C)(C)CCOC(=O)CCC(=O)OCC[N+](C)(C)C | inactive |
| OCCN1CCN(CCCN2c3ccccc3C=Cc3ccccc32)CC1 | inactive |
| CN(C)C(=O)Oc1cccc([N+](C)(C)C)c1 | inactive |
| CO[C@@]1(NC(=O)CSCC#N)C(=O)N2C(C(=O)O)=C(CSc3nnnn3C)CS[C@@H]21 | 21.2 µM (active) |
